# In PMC7862700, “An all-to-all approach to the identification of sequence-specific readers for epigenetic DNA modifications on cytosine”:
# What was measured:
# Assay in all cases: DAPPL (digital affinity profiling via proximity ligation, sequencing); 10 mM Tris-HCl pH 7.5, 50 mM NaCl, 1 mM DTT, 4% glycerol, room temperature, 30 min; GST-TFs on glutathione beads, 16-mer random dsDNA library, 0.1% formaldehyde crosslink after washing; high values mean tight binding
# FLI1 = molecular target: T1, FLI1 (Homo sapiens, UniProt Q01543 1-452); conditions: protein: recombinant; tags: N-terminal GST; dsDNA, one strand shown
# T1 sequence: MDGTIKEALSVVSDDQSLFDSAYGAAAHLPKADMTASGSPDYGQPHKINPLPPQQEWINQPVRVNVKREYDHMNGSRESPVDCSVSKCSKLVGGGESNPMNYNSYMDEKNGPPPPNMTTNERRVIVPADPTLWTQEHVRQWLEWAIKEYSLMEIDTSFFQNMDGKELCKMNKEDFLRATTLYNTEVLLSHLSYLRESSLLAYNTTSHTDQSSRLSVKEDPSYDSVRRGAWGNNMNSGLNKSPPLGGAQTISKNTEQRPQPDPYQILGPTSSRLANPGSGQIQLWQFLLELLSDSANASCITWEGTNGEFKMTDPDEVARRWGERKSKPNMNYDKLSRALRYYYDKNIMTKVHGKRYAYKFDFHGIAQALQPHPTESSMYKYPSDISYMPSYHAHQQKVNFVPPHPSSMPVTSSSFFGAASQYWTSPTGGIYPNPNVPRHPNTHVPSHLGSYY
# How it was run: (§1)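 In yeast, human transcription factors were expressed with a GST fusion, then pulled down on glutathione beads and given DNA barcodes. Pooled with a tag-only sample, they were exposed to 200 nmole of a 16-mer random double-stranded DNA library (Tris/NaCl/DTT/glycerol buffer, room temperature, 30 min), washed, crosslinked with 0.1% formaldehyde, proximity-ligated using BsaI/T4 ligase for 1 h at 37 °C, PCR-amplified and read on an Illumina NextSeq500. Each hexamer's frequency of reads for a factor, divided by the matching frequency for the tag-only sample, gives the binding signal.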
# ELK1 = molecular target: T2, ELK1 (Homo sapiens, UniProt P19419 1-428); conditions: protein: recombinant; tags: N-terminal GST; dsDNA, one strand shown
# T2 sequence: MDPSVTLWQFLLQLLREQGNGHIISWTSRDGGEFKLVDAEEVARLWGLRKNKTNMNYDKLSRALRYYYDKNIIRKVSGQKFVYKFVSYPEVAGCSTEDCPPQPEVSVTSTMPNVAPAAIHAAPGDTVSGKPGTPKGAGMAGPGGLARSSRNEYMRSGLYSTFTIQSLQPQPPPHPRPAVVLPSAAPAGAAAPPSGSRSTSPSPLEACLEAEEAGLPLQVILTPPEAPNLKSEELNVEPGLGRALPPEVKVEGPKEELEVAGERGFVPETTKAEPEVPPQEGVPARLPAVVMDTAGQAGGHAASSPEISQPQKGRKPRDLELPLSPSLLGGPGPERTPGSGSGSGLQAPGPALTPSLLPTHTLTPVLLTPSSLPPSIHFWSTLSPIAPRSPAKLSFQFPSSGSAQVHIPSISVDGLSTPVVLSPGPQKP
# How it was run: as §1
# GABPA = molecular target: T3, GABPA (Homo sapiens, UniProt Q06546 1-454); conditions: protein: recombinant; tags: N-terminal GST; dsDNA, one strand shown
# T3 sequence: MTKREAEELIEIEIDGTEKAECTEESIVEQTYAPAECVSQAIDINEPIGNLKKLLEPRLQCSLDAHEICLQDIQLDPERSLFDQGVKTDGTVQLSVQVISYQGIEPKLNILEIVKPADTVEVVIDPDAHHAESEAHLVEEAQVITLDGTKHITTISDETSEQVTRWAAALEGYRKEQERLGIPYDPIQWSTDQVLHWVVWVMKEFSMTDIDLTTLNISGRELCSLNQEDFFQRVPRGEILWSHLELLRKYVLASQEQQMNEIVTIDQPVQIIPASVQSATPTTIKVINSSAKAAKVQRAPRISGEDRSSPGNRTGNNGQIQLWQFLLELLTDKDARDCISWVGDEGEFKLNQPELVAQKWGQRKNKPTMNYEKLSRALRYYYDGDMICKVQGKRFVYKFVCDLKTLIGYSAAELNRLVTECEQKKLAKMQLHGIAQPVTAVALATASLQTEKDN
# How it was run: as §1
# ERG = molecular target: T4, ERG (Homo sapiens, UniProt P11308 1-479); conditions: protein: recombinant; tags: N-terminal GST; dsDNA, one strand shown
# T4 sequence: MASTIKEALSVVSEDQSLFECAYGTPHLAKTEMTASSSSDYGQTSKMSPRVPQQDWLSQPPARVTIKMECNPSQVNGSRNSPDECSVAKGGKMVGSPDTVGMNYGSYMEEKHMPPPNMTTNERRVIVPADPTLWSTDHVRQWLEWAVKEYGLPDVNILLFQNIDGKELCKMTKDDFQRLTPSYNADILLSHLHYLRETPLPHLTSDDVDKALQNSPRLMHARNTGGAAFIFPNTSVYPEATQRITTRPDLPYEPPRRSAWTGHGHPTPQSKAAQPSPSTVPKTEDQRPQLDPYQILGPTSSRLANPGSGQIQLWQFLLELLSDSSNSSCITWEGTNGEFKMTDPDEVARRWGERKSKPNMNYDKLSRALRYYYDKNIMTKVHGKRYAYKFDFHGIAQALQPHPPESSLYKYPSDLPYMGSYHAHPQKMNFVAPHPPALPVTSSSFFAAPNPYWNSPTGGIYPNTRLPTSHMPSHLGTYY
# How it was run: as §1
# ELF1 = ELF1 (Homo sapiens, UniProt P32519 1-619); conditions: protein: recombinant; tags: N-terminal GST; dsDNA, one strand shown
# Chain of ELF1 (P32519 whole entry): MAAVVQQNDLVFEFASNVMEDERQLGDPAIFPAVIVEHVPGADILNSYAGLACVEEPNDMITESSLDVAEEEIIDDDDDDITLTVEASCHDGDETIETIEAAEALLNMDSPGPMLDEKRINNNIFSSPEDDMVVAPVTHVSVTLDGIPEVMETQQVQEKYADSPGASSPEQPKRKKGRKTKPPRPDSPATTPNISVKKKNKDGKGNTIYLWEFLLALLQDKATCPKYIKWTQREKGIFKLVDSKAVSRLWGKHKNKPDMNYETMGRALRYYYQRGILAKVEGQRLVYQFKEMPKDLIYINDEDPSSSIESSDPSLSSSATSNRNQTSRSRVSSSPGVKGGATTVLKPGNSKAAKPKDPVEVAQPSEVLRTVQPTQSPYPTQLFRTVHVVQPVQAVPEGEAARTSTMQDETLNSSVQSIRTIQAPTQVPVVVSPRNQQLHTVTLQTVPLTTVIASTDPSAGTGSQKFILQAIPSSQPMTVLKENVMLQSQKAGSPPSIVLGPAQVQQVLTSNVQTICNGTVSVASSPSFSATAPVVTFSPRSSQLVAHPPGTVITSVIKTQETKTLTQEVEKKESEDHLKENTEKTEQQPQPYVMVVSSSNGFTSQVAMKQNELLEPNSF
# How it was run: as §1
# EHF = molecular target: T5, EHF (Homo sapiens, UniProt Q9NZC4 1-300); conditions: protein: recombinant; tags: N-terminal GST; dsDNA, one strand shown
# T5 sequence: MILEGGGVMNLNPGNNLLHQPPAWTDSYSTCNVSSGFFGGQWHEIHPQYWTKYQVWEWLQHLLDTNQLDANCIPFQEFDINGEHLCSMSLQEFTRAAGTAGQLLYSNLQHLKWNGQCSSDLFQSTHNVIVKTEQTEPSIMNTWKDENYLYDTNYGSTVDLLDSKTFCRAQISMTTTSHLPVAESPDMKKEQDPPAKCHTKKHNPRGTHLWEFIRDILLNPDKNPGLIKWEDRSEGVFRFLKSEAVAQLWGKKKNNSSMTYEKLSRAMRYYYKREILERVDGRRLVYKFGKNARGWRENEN
# How it was run: as §1
# SPI1 = SPI1 (Homo sapiens, UniProt P17947 1-270); conditions: protein: recombinant; tags: N-terminal GST; dsDNA, one strand shown
# How it was run: as §1
# SPIB = SPIB (Homo sapiens, UniProt Q01892 1-262); conditions: protein: recombinant; tags: N-terminal GST; dsDNA, one strand shown
# Chain of SPIB (Q01892 whole entry): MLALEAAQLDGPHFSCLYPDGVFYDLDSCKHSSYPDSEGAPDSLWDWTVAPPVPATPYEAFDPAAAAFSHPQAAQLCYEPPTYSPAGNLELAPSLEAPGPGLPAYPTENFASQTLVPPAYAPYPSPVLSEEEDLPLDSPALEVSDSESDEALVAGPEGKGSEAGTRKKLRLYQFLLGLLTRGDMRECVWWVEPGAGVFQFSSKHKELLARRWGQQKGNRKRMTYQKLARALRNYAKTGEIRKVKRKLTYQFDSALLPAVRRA
# How it was run: as §1
# ELK3 = molecular target: T6, ELK3 (Homo sapiens, UniProt P41970 1-407); conditions: protein: recombinant; tags: N-terminal GST; dsDNA, one strand shown
# T6 sequence: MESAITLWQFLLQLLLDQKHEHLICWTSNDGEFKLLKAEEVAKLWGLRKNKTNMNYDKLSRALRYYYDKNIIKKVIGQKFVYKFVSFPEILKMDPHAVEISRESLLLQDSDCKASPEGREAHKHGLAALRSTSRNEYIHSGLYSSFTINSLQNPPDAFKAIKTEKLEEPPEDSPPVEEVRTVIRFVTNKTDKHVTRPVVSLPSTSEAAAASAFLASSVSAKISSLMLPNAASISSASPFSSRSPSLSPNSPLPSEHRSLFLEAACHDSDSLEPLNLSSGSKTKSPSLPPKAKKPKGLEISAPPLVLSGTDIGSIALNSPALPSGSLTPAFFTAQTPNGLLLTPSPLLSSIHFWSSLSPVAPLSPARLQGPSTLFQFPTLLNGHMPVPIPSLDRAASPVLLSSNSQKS
# How it was run: as §1
# FEV = molecular target: T7, FEV (Homo sapiens, UniProt Q99581 1-238); conditions: protein: recombinant; tags: N-terminal GST; dsDNA, one strand shown
# T7 sequence: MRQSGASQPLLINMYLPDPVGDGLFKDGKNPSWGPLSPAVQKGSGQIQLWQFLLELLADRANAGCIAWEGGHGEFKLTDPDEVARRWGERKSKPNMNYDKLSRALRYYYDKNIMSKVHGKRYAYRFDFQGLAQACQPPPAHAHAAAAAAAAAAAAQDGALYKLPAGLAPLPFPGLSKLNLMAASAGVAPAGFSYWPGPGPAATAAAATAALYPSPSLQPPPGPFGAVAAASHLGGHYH
# How it was run: as §1
# ETV5 = ETV5 (Homo sapiens, UniProt P41161 1-510); conditions: protein: recombinant; tags: N-terminal GST; dsDNA, one strand shown
# Chain of ETV5 (P41161 whole entry): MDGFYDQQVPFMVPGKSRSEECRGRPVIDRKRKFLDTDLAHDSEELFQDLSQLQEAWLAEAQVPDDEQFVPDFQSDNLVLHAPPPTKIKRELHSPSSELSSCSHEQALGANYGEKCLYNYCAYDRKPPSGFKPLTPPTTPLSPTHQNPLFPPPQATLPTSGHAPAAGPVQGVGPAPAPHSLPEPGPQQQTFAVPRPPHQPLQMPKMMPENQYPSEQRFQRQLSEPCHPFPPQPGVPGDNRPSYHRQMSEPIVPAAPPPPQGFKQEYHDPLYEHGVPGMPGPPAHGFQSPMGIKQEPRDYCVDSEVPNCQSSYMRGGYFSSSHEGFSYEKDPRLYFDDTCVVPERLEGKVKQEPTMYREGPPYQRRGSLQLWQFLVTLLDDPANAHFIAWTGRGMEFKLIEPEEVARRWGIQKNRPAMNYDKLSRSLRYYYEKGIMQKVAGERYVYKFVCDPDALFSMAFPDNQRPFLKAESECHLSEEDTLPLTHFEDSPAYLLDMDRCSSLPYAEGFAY
# How it was run: as §1
# HSF1 = HSF1 (Homo sapiens, UniProt Q00613 1-529); conditions: protein: recombinant; tags: N-terminal GST; chain copies: 3; dsDNA, one strand shown
# Chain of HSF1 (Q00613 whole entry): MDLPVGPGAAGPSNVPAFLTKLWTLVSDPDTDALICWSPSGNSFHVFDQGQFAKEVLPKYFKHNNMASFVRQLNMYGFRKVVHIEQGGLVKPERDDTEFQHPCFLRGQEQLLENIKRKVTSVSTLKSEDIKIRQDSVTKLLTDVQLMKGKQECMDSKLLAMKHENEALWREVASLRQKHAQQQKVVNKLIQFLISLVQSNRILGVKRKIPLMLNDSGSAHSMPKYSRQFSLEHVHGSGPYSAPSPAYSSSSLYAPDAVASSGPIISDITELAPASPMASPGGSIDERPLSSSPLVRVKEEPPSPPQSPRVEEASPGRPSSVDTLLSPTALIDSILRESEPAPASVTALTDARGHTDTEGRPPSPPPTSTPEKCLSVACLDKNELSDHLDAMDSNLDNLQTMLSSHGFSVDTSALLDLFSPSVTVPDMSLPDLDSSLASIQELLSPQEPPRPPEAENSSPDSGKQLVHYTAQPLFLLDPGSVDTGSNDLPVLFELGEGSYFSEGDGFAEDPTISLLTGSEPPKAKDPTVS
# How it was run: as §1
# SPIC = molecular target: T8, SPIC (Homo sapiens, UniProt Q8N5J4 1-248); conditions: protein: recombinant; tags: N-terminal GST; dsDNA, one strand shown
# T8 sequence: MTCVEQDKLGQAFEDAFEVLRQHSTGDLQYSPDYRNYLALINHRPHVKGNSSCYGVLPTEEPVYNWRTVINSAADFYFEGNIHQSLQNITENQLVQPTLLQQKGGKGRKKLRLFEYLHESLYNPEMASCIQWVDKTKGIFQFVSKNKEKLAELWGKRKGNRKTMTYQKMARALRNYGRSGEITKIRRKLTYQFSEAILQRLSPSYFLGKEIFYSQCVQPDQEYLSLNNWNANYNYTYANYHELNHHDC
# How it was run: as §1
# ELF4 = ELF4 (Homo sapiens, UniProt Q99607 1-663); conditions: protein: recombinant; tags: N-terminal GST; dsDNA, one strand shown
# Chain of ELF4 (Q99607 whole entry): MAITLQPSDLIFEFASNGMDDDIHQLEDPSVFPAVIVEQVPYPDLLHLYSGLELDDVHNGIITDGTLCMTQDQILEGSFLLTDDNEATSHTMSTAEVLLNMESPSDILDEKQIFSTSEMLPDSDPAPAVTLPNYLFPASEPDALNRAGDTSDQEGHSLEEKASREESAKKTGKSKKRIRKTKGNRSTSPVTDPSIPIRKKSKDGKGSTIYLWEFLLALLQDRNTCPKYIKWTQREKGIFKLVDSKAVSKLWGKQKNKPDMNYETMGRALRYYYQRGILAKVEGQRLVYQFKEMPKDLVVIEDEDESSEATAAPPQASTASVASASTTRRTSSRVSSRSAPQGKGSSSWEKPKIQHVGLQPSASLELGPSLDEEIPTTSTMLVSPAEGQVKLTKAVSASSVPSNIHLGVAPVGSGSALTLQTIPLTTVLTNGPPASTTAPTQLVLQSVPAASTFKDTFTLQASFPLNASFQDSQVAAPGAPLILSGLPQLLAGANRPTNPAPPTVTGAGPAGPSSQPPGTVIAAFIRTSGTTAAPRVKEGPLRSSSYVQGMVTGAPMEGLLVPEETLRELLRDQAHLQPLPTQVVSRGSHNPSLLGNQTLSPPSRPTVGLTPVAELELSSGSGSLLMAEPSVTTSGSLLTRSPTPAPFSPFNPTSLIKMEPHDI
# How it was run: as §1
# ELK4 = molecular target: T9, ELK4 (Homo sapiens, UniProt P28324-2 1-405); conditions: protein: recombinant; tags: N-terminal GST; dsDNA, one strand shown
# T9 sequence: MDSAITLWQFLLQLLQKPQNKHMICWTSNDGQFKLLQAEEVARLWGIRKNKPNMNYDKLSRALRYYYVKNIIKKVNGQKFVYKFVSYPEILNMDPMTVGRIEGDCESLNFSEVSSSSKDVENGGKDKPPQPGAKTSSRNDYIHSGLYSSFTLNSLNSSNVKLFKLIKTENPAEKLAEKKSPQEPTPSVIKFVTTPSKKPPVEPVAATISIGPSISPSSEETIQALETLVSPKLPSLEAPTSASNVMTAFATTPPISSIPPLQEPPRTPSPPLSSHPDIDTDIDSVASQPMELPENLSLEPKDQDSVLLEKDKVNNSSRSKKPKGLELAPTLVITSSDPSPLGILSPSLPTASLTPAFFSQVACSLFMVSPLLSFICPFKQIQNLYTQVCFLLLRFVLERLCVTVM
# How it was run: as §1
# ETV2 = molecular target: T10, ETV2 (Homo sapiens, UniProt O00321 1-342); conditions: protein: recombinant; tags: N-terminal GST; dsDNA, one strand shown
# T10 sequence: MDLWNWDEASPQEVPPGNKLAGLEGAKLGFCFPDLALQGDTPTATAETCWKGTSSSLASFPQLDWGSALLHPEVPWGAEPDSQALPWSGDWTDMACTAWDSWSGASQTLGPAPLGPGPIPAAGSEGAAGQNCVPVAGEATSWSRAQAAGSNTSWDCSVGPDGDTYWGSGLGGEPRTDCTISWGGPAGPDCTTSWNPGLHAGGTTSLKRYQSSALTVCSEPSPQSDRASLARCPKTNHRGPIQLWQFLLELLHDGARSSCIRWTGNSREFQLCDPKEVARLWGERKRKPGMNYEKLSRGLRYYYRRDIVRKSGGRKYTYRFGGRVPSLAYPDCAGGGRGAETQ
# How it was run: as §1
# ELF3 = molecular target: T11, ELF3 (Homo sapiens, UniProt P78545 1-371); conditions: protein: recombinant; tags: N-terminal GST; dsDNA, one strand shown
# T11 sequence: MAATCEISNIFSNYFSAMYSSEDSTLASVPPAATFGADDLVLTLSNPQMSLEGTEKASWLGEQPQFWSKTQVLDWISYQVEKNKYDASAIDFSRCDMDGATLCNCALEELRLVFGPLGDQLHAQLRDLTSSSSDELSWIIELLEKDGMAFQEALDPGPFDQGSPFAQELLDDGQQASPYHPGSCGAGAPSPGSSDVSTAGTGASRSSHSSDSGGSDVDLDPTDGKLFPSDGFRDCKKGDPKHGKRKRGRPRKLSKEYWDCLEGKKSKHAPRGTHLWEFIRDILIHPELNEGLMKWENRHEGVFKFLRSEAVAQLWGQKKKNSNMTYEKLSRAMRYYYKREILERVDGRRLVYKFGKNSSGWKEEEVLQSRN
# How it was run: as §1
# ETV1 = ETV1 (Homo sapiens, UniProt P50549 1-477); conditions: protein: recombinant; tags: N-terminal GST; dsDNA, one strand shown
# Chain of ETV1 (P50549 whole entry): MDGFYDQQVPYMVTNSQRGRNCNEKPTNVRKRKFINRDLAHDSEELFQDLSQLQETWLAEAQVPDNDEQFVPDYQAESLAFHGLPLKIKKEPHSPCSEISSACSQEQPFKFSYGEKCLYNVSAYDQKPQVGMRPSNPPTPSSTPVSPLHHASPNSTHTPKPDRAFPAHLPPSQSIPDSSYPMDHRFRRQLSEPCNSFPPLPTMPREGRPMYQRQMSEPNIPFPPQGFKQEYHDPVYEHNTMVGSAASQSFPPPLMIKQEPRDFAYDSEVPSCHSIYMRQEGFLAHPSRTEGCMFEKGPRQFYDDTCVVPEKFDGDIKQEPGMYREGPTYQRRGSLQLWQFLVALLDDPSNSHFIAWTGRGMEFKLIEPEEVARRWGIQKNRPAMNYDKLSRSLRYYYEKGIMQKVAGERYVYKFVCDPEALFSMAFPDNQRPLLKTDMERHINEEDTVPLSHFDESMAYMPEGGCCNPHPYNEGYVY
# How it was run: as §1
sequence,measurement,setting,value
GCCTCA,binding signal,FLI1,"1.34 fold enrichment (6-mer frequency, TF over GST control)"
same,binding signal,ELK1,"1.34 fold enrichment (6-mer frequency, TF over GST control)"
same,binding signal,GABPA,"1.34 fold enrichment (6-mer frequency, TF over GST control)"
same,binding signal,ERG,"1.13 fold enrichment (6-mer frequency, TF over GST control)"
same,binding signal,ELF1,"1.25 fold enrichment (6-mer frequency, TF over GST control)"
same,binding signal,EHF,"1.17 fold enrichment (6-mer frequency, TF over GST control)"
same,binding signal,SPI1,"1.17 fold enrichment (6-mer frequency, TF over GST control)"
same,binding signal,SPIB,"1.25 fold enrichment (6-mer frequency, TF over GST control)"
same,binding signal,ELK3,"1.19 fold enrichment (6-mer frequency, TF over GST control)"
same,binding signal,FEV,"1.19 fold enrichment (6-mer frequency, TF over GST control)"
same,binding signal,ETV5,"1.22 fold enrichment (6-mer frequency, TF over GST control)"
same,binding signal,HSF1,"1.05 fold enrichment (6-mer frequency, TF over GST control)"
same,binding signal,SPIC,"1.21 fold enrichment (6-mer frequency, TF over GST control)"
same,binding signal,ELF4,"1.2 fold enrichment (6-mer frequency, TF over GST control)"
same,binding signal,ELK4,"1.13 fold enrichment (6-mer frequency, TF over GST control)"
same,binding signal,ETV2,"1.12 fold enrichment (6-mer frequency, TF over GST control)"
same,binding signal,ELF3,"1.34 fold enrichment (6-mer frequency, TF over GST control)"
same,binding signal,ETV1,"1.13 fold enrichment (6-mer frequency, TF over GST control)"
